# IDE exosite inh – insulin-degrading enzyme (human) exo-site inhibition; P14735; purified IDE, FL-6b probe fluorescence polarization; hits give low values; z-score at 20 µM; actives 6.3% (n = 17,000); AID 1259349;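 active = z-score of -3 or lower, meaning strong loss of probe binding signal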;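 note: His-tagged human IDE residues 42-1019 made in E. coli with 30 nM FL-6b probe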
# * = called active by the depositor; ! = a repeat was not active. The full list was thinned out, with hits kept by preference.
SMILES,IDE exosite inh
C/C=C/c1ccc(C2[C@@H]3CN(C(=O)Cc4ccncc4)C[C@H]2N3)cc1 (some centres not stated),2.8
Cc1ccc(-c2ccc([C@@H]3[C@@H](CO)N4CCCCN(Cc5cncnc5)C[C@@H]34)cc2)cc1,-0.54
COc1ccc2c3c(n(C)c2c1)[C@H](CO)N(C)CC31CCN(C(=O)NC(C)C)CC1,-1.7
CCCNC(=O)N1[C@H](CO)[C@H](c2ccc(-c3cccc(OC)c3)cc2)[C@@H]1C#N,-1.2
CCC(=O)N1CCCCN2[C@H](CO)[C@@H](c3ccc(C#CCOC)cc3)[C@H]2C1,2.8
OC[C@H]1[C@@H](c2ccc(-c3ccccc3F)cc2)[C@@H]2CN(Cc3cncnc3)CCCCN12,-2.7
COCC(=O)N1CCCCN2[C@@H](CO)[C@@H](c3ccc(-c4ccc(C)cc4)cc3)[C@@H]2C1,0.039
CCCNC(=O)N1CC(=O)N2[C@H](C1)[C@@H](c1ccc(-c3ccccc3)cc1)[C@@H]2CO,-5.6*
CN(C)CC(=O)N1C[C@@H]2N[C@H](C1)C2c1ccc(-c2ccncc2)cc1 (some centres not stated),-1.2
COc1ccccc1-c1ccc([C@@H]2[C@@H](CO)N3CCCCN(C(=O)NC4CCCC4)C[C@H]23)cc1,-8.4*
COc1ccc2c3c(n(C)c2c1)[C@H](CO)N(C(=O)CN1CCOCC1)CC31CCN(C(=O)Nc2cccc(F)c2)CC1,0.14
Cc1cccc(-c2ccc([C@H]3[C@@H](CO)N4CCCCN(C(=O)c5ccc6c(c5)OCO6)C[C@@H]34)cc2)c1,3
COC(=O)C[C@H]1CC[C@@H]2[C@@H](COc3ccc(NC(=O)Nc4c(C)noc4C)cc3C(=O)N2C)O1,0.36
CN(C)CC(=O)N1C[C@@H]2N[C@H](C1)C2c1ccc(C2=CCCCC2)cc1 (some centres not stated),0.7
NCC[C@@H]1CC[C@@H](NS(=O)(=O)c2ccc(Cl)cc2)[C@@H](CO)O1,2.9
N#C[C@H]1[C@@H](c2ccc(/C=C/c3ccccc3)cc2)[C@@H](CO)N1C(=O)Cc1ccccn1,-3.7*
COCC(=O)N1CCCCN2[C@@H](CO)[C@H](c3ccc(-c4ccc(F)cc4)cc3)[C@@H]2C1,2.1
O=C(Nc1ccccc1)N1CCCCN2[C@H](CO)[C@@H](c3ccc(C#Cc4ccccc4)cc3)[C@@H]2C1,-0.7
OC[C@@H]1Nc2ccc(C#Cc3ccc(F)cc3)cc2[C@H]2[C@@H]1CCN2Cc1ccc2c(c1)OCO2,0.71
COc1ccccc1-c1ccccc1[C@H]1[C@@H](C#N)N(C(=O)CN(C)C)[C@@H]1CO,0.32
Cc1ccccc1-c1ccc([C@H]2[C@H]3CN(C(=O)Nc4ccc(F)cc4)CCCCN3[C@H]2CO)cc1,3.4
O=C(c1ccc(F)cc1)N1CCCCN2[C@@H](CO)[C@H](c3ccc(/C=C/c4ccccc4)cc3)[C@@H]2C1,-3.4*
C/C=C/c1ccc([C@H]2[C@@H](CO)N(C(=O)C3CCC3)C23CN(C(=O)NC(C)C)C3)cc1,0.053
CS(=O)(=O)N1[C@H](C#N)[C@@H](c2ccc(-c3ccccc3F)cc2)[C@H]1CO,-2.1
COCC(=O)N1CC(=O)N2[C@@H](CO)[C@H](c3ccc(-c4ccccc4F)cc3)[C@@H]2C1,0.036
SMILES,IDE exosite inh
Cc1ccccc1-c1ccc([C@H]2[C@H](CO)N3C(=O)CN(S(C)(=O)=O)C[C@@H]23)cc1,-1.4
COc1ccccc1C#Cc1ccc([C@@H]2[C@@H](C#N)N(C(=O)C3CCCCC3)[C@@H]2CO)cc1,-8.6*
CC(C)NC(=O)N1CCCCN2[C@H](C1)[C@@H](c1ccc(Br)cc1)[C@@H]2CO,2.7
CCC(=O)N1CCCCN2[C@H](CO)[C@H](c3ccc(C#CCOC)cc3)[C@H]2C1,3
C/C=C/c1ccc([C@@H]2[C@H](C#N)N(C(=O)Cc3ccccn3)[C@H]2CO)cc1,-0.42
O=C(c1ccncc1)N1CC(=O)N2[C@H](CO)[C@@H](c3ccc(-c4ccccc4F)cc3)[C@@H]2C1,-1.9
COc1ccc(C#Cc2ccc([C@@H]3[C@H]4CN(C(=O)Nc5ccccc5F)CC(=O)N4[C@H]3CO)cc2)cc1,2
COc1cccc(-c2ccc(C3[C@@H]4CN(C(=O)C5CCOCC5)C[C@H]3N4)cc2)c1 (some centres not stated),-7.1*!
O=C(c1ccccc1)N1CC(=O)N2[C@@H](CO)[C@@H](c3ccc(C#CC4CC4)cc3)[C@@H]2C1,1
COc1ccc2c3c(n(C)c2c1)[C@H](CO)N(C)CC31CN(C(=O)Nc2c(C)noc2C)C1,0.53
N#C[C@@H]1[C@@H](c2ccccc2C2=CCCCC2)[C@@H](CO)N1S(=O)(=O)c1ccccc1,-0.54
O=C1CN(S(=O)(=O)Cc2ccccc2)C[C@@H]2[C@H](c3ccc(C#Cc4cccnc4)cc3)[C@@H](CO)N12,2.5
